Bioassay records deposited in PubChem by Sanford-Burnham Center for Chemical Genomics.
HIF-2a block – HIF-2a reporter inhibitors, primary screen, luminescence, 786-0 RCC cells. inhibition, % at 18.8 µM. AID 624352, 2012. 786-0 RCC cells HIF-2a reporter, luciferase luminescence, overnight. actives 0.72% (n = 360,000);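 active = inhibition of the luminescence signal of 40% or more relative to plate controls, in a single-dose primary screen at 18.75 µM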
KKLEB cytotox – cytotoxicity in KKLEB CF airway cells, primary screen, cytotoxicity control for CF NF-kB inhibitor project, cell-based, uHTS, fluorescence assay plates | AID 602141, 2011 | KKLEB CF airway cells viability, ATPlite luminescence, overnight; stronger effect = lower value; cells stimulated with P. aeruginosa culture filtrate | activity change (cytotoxicity), % at 5 µM | actives 0.36% (n = 360,000);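 active = corrected activity change at or below -50% at 5 µM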
Peg3 prom inh – Peg3 promoter-driven luciferase inhibitors, primary screen, cell-based, HeLa, luciferase luminescence | HeLa PEG-Prom luciferase reporter, overnight | inhibition, % at 20 µM | actives 1.7% (n = 360,000);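 active = inhibition of at least 50% at 20 µM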
TWEAK-Fn14 inh – inhibitors of TWEAK-Fn14 signaling, primary screen, luciferase reporter cells, uHTS | TWEAK-stimulated Fn14 reporter cells, luciferase luminescence, 8 h | inhibition, % at 10 µM | actives 2% (n = 360,000) | AID 1159606, 2016; in the data active = inhibition above about 50%
CF NFkB block – inhibitors of PAF-induced NF-kB signaling, primary screen, cell-based, GFP fluorescence, uHTS. KKLEB NF-kB-GFP reporter, GFP fluorescence overnight. inhibition, % at 5 µM. actives 0.86% (n = 360,000). AID 588850, 2011;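 active = at least 50% inhibition at 5 µM, scaled per plate between neutral and stimulator controls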;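 also: PAF is a Pseudomonas aeruginosa culture filtrate used as stimulus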
TROY signal inh – inhibitors of TROY-driven NF-kB signaling, primary screen, Q293 LMP1-TROYcd cells, NF-kB luciferase, uHTS | Q293 LMP1-TROYcd NF-kB luciferase reporter, 4 h | inhibition, % at 10 µM | actives 0.98% (n = 360,000) | AID 1347056, 2019;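 active = compounds whose plate-normalised and pattern-corrected inhibition of the luciferase reporter signal at the single screening dose is 50% or more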
Of the large screens only hits and unclear results are named; the others gave an inactive call. Rows were chosen to be rich in hits. Some 4% of all compounds tested hit in one or more screens of this group.

Cc1c(C2(O)CCCCC2)[nH]c2cc(C(F)(F)F)ccc12	none
CC(C)COc1ccc(C(=O)N(Cc2ccco2)C2CCS(=O)(=O)C2)cc1 (configuration not stated)	TWEAK-Fn14 inh 72.8 (no result: TROY signal inh)
Cc1ccc(S(=O)(=O)Nc2ccc(O)c(Sc3ncn[nH]3)c2)cc1	none
Cc1nc2ccccc2c2oc(C(=O)NCc3ccccn3)cc12	none
O=c1[nH]c(C2CCCN(S(=O)(=O)c3cccc(Cl)c3)C2)nc2c1nnn2Cc1ccc2c(c1)OCCO2 (configuration not stated)	Peg3 prom inh 51
O=C(c1nn2c(C(F)(F)F)cc(-c3cccs3)nc2c1Cl)N1CCCc2ccccc21	TWEAK-Fn14 inh 54.2
COc1ccc(C(C)(O)c2nc(-c3ccoc3)cs2)cc1 (configuration not stated)	none
Cc1[nH]n2c(=O)cc(-c3ccc([N+](=O)[O-])cc3)nc2c1-c1ccccc1	Peg3 prom inh 58
CCOc1ccccc1OCCCC(=O)N1CCN(S(=O)(=O)c2ccccc2C#N)CC1	none
COCCCNC(=O)/C=C1\Sc2ccccc2N(Cc2ccccc2F)C1=O	TWEAK-Fn14 inh 103
N#CC(=C1C=CC(=NO)C(Cl)=C1)c1ccccc1	CF NFkB block 50
O=C(c1ccc(F)cc1)C(CN1CCOCC1)c1ccccc1 (configuration not stated)	KKLEB cytotox -68.3, Peg3 prom inh 104.6, TWEAK-Fn14 inh 74.3, CF NFkB block 90.4
Cc1csc(NC(=O)Cc2coc3cc(C)c(C(C)C)cc23)n1	TROY signal inh 55
CCCOc1ccc(/C=N/Nc2cc(N3CCOCC3)ncn2)c(O)c1	CF NFkB block 53.7
O=C(CCNS(=O)(=O)c1ccc(Br)cc1)NCC(c1cccs1)N1CCOCC1 (configuration not stated)	none
CCOC1=C2[C@@H](CN(S(=O)(=O)c3ccc(C)cc3)[C@H]2c2ccccc2Cl)[C@H]2C(=O)N(C(C)(C)C)C(=O)[C@H]2C1	none
COc1cc(/C=N/NC(=O)c2ccc(N)cc2)ccc1OC(=O)c1cccc(C)c1	TROY signal inh 53
O=C(CN1CCN(c2ccccc2F)CC1)N1CCc2ccccc21	none
Cc1cnc(C)c(Nc2nc(C(N)Cc3ccccc3)cs2)n1 (configuration not stated)	none
O=C1NN(c2ccccc2)C(=O)/C1=C/c1ccc(-c2ccc(Cl)c(C(=O)O)c2)o1	none
CC1(C)CC(=O)C=C(C#CC2(O)CCCCC2)C1	TWEAK-Fn14 inh 63.8
O=c1c2cnn(-c3ccccc3)c2nc(-c2ccco2)n1-c1ccccc1	TWEAK-Fn14 inh 54.6
CC(C)(C)c1nnc(SCC(=O)Nc2ccc(N3CCCCC3)cc2)n1N	none
COC(=O)c1cc(S(=O)(=O)n2nc(C)c(Br)c2C)c(Cl)cc1Cl	Peg3 prom inh 87.1
COc1ccc2c(CC(=O)NC(Cc3ccc(Cl)cc3)C(=O)O)cc(=O)oc2c1C (configuration not stated)	none
Clc1cccc(-c2cccc3nccn23)c1	none
O=c1c2ccccc2nnn1CCc1ccccc1	none
CCCc1cnc(Nc2nc(C(N)Cc3ccc(OC)cc3)cs2)nc1 (configuration not stated)	Peg3 prom inh 100
Cc1ccc(NC(=O)CCc2c(C)nn(-c3ccc(N4CCCCC4)nn3)c2C)cc1	Peg3 prom inh 77.3
COc1cc(OC)c2c(-c3cccc(-c4sccc4C(C)=O)c3)cc(=O)oc2c1	CF NFkB block 60
O=C(Nc1ccc(Cl)c(Cl)c1)Nc1nnc(-c2ccncc2)s1	KKLEB cytotox -56, CF NFkB block 76
O=C(Nc1ccc(Cl)cc1)N1CCSCC1	none
CC(C)(C)c1ccc2c(c1)C(=O)c1ccccc1C2=O	TROY signal inh 52
CC(C)CN(C(=O)COC(=O)c1cnc(Cl)c(Cl)c1)c1c(N)n(Cc2ccccc2)c(=O)[nH]c1=O	Peg3 prom inh 85
CN(C)Cc1csc(NC(=O)Nc2ccccc2-c2ccccc2)n1	none
CCCn1c(C(C)NC(=O)c2ccccc2)nc2ccccc21 (configuration not stated)	none
c1cncc(-c2nc(NCc3ccc4c(c3)OCO4)c3ccccc3n2)c1	none
CCc1ccc(S(=O)(=O)N(C(=O)c2ccncc2)c2ccc(OC(=O)c3ccncc3)cc2)cc1	TROY signal inh 53.9
O=C1c2ccccc2C(=O)c2cc(N3CCCCC3)ccc21	KKLEB cytotox -63, TWEAK-Fn14 inh 101, TROY signal inh 83
CN(C)C(=O)C[C@@H]1CC[C@@H](NC(=O)C2CCC2)[C@@H](CO)O1	none (no result: KKLEB cytotox, Peg3 prom inh, TWEAK-Fn14 inh, CF NFkB block, TROY signal inh)
CN(C)c1ccnc(Nc2ccccc2)c1C#N	none
COc1cc(/C=N/N=C2/NC(=O)C(CC(=O)O)S2)ccc1OCc1ccc(Cl)cc1 (configuration not stated)	none
CCCC(=O)O[C@]1(C(=O)CO)CC[C@H]2[C@@H]3CCC4=CC(=O)CC[C@]4(C)[C@H]3[C@@H](O)C[C@@]21C	CF NFkB block 95
CSc1cnc2c(=O)n(C)c(=O)[nH]c2n1	none
COc1ccc(C(=O)Nn2c(SCC(=O)NC3CCCCC3)nc3ccccc3c2=O)cc1	TWEAK-Fn14 inh 92, TROY signal inh 78
O=C(Cn1nnc2ccccc2c1=O)N[C@@H](Cc1c[nH]c2ccccc12)C(=O)O	none
OCCN1CCN(c2nccn3ccnc23)CC1	none
Cc1c(CC(=O)NCCC(=O)O)c(=O)oc2cc3oc4c(c3cc12)CCCC4	none
COc1ccc(Cc2nc3ccc(C(=O)N(C)CCCN4CCOCC4)cc3o2)cc1	none
C[C@H](O)[C@@H]1CN2CCc3c([nH]c4ccccc34)[C@@H]2C[C@@H]1N(C)C(=O)Nc1cc(Cl)cc(Cl)c1	none
Cc1nc(SCC(=O)NCc2ccc3c(c2)OCO3)nc(C)c1C	none
Cc1cc(S(=O)(=O)NCc2ccccc2)ccc1OCC(=O)Nc1cccc([N+](=O)[O-])c1	TWEAK-Fn14 inh 51.9
Cc1cc(N2CCN(C(=O)c3ccoc3)CC2)n2nc(-c3ccccc3)cc2n1	none
C[C@H]1C[C@H]2[C@@H]3CCC4=CC(=O)C=C[C@]4(C)[C@@]3(Cl)[C@@H](O)C[C@]2(C)[C@@]1(O)C(=O)CO	CF NFkB block 64
